# Results reported in PubChem BioAssay (EPA / NIEHS).
# Inconclusive results are not listed. The source made the active and inactive calls. Rule for the calls, unless noted: active = hit-call score of the fitted dose curve at least 0.9, where 1 is the maximum; inconclusive = response in the unintended direction; inactive = score below 0.9.
# How the values were obtained:
# [1] = Tanguay_ZF_120hpf_PE_legacy: (Legacy) Oregon State University Tanguay Lab 120 Hour Post-fertilization zebrafish Assay for Pericardial Edema (AID 2283640);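 note: potency for increased incidence of pericardial edema versus DMSO baseline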
# In short: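 Embryos from wild-type 5D adults were staged, then dosed in 0.64% DMSO. They were kept sealed in the dark at 28C until 120 hpf. Pericardial edema was then recorded as present or absent.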
# [2] = Tanguay_ZF_120hpf_BRAI_legacy: (Legacy) Oregon State University Tanguay Lab 120 Hour Post-fertilization zebrafish Assay for Brain Malformation (AID 2283641)
# In short: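 Wild-type 5D larvae, static waterborne exposure to 120 hpf, 28C, 0.64% v/v DMSO. Brightfield scoring of brain defects, binary; dead embryos excluded. Positive ctrl 5uM trimethyltin chloride.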
# [3] = Tanguay_ZF_120hpf_SOMI_legacy: (Legacy) Oregon State University Tanguay Lab 120 Hour Post-fertilization zebrafish Assay for Somite Malformation (AID 2283647)
# In short: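 Read-out: presence or absence of somite malformation in 120 hpf larvae, gain-of-signal relative to DMSO baseline. Embryos lacked chorion (pronase, 4 hpf) and were exposed statically from 6 hpf at 28C; dead larvae not scored.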
# [4] = Tanguay_ZF_120hpf_PFIN_legacy: (Legacy) Oregon State University Tanguay Lab 120 Hour Post-fertilization zebrafish Assay for Pectoral Fin Malformation (AID 2283648);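 note: each larva judged yes or no for fin defect by brightfield with dead larvae skipped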
# In short: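 Dechorionated Tropical 5D wild-type zebrafish embryos, one per well, statically exposed from 6 to 120 hpf at 28C with 0.64% DMSO final. Pectoral fin malformation scored present/absent by brightfield at 120 hpf; not scored in dead embryos.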
# [5] = Tanguay_ZF_120hpf_CFIN_legacy: (Legacy) Oregon State University Tanguay Lab 120 Hour Post-fertilization zebrafish Assay for Caudal Fin Malformation (AID 2283649)
# In short: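 Binary presence or absence of caudal fin malformation at 120 hpf, read by brightfield microscopy, with DMSO as baseline. Larvae came from 5D wild-type embryos exposed statically from 6 hpf at 28C after pronase dechorionation.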
# [6] = Tanguay_ZF_120hpf_CIRC_legacy: (Legacy) Oregon State University Tanguay Lab 120 Hour Post-fertilization zebrafish Assay for Circulatory Malformation (AID 2283651)
# In short: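 Using wild-type Tropical 5D zebrafish, we exposed dechorionated embryos from 6 to 120 hpf in embryo medium with 0.64% DMSO. Circulatory defects were scored as present or absent; 5uM trimethyltin chloride served as positive control.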
# [7] = Tanguay_ZF_120hpf_SWIM_legacy: (Legacy) Oregon State University Tanguay Lab 120 Hour Post-fertilization zebrafish Assay for Swim Bladder Malformation (AID 2283654);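 note: swim bladder malformation in each larva scored yes or no under brightfield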
# In short: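 Dechorionated wild-type Tropical 5D zebrafish embryos, one per well from 6 hpf, were statically exposed at 28C until 120 hpf in 0.64% DMSO. Swim bladder malformation scored as present/absent by brightfield microscopy; not scored in dead larvae.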
# [8] = Tanguay_ZF_120hpf_TRUN_legacy: (Legacy) Oregon State University Tanguay Lab 120 Hour Post-fertilization zebrafish Assay for Truncated Body (AID 2283655)
# In short: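 Truncated body is recorded as a binary endpoint at 120 hpf by brightfield imaging of wild-type 5D larvae. Exposure runs statically from 6 hpf at 28C with 0.64% DMSO; embryos dying earlier are not scored.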
# [9] = Tanguay_ZF_120hpf_NC_legacy: (Legacy) Oregon State University Tanguay Lab 120 Hour Post-fertilization zebrafish Assay for Notochord and Tail Malformation (AID 2283656)
# In short: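 Dechorionated 5D zebrafish, 1/well from 6 hpf; static exposure to 120 hpf, 28C, sealed, dark; final DMSO 0.64% v/v. NC scored binary (present/absent); dead embryos not scored. Fit vs DMSO baseline, gain direction.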
# [10] = CCTE_Padilla_ZF_144hpf_TERATOSCORE: (Legacy) CCTE's 144 Hour Post-fertilization zebrafish Assay Teratoscore, Padilla Lab (AID 2283679; active = hit-call score of the fitted dose curve at least 0.9, where 1 is the maximum; inactive = score below 0.9;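 note: zebrafish embryos with chorions exposed by immersion from 6-8 hpf to 5 dpf with daily renewal; teratogenicity score from eye scoring of death hatching and malformations at 144 hpf; higher score means more developmental defects relative to DMSO baseline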)
# In short: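 Larvae scored by eye at 144 hpf for death, hatching and malformations after a day in clean Hanks'. Before that, daily-renewed exposure at 80 uM (0.4% DMSO, 26C) from roughly 6-8 hpf through 5 dpf, 4 embryos per chemical.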
# [11] = STM_H9_OrnithineISnorm_perc: Stemina devTOX quickPredict H9 human embryonic stem cell (hESC)-based Assay for Ornithine (ORN) Metabolite Biomarker, Normalized (AID 2283712; active = hit-call score of the fitted dose curve at least 0.9, where 1 is the maximum; inactive = score below 0.9;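 note: ornithine released into spent medium during last day measured by mass spectrometry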)
# In short: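 Cells: undifferentiated H9 hESC. Dosing: 72 h, media replaced every 24 h. Sample: final 24-h conditioned media, 40% acetonitrile. Read: UPLC-HRMS ornithine area vs 13C standard, % DMSO control.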
# [12] = STM_H9_CystineISnorm_perc: Stemina devTOX quickPredict H9 human embryonic stem cell (hESC)-based Assay for Cystine (CYSS) Metabolite Biomarker, Normalized (AID 2283713; active = hit-call score of the fitted dose curve at least 0.9, where 1 is the maximum; inactive = score below 0.9)
# In short: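 Secreted cystine was measured by UPLC-HRMS in H9 hESC medium after 72h compound exposure with 24-hourly replenishment. Values are standard-normalized areas relative to 0.1% DMSO.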
# [13] = STM_H9_OrnCyssISnorm_ratio: Stemina devTOX quickPredict H9 human embryonic stem cell (hESC)-based Assay for Ornithine (ORN):Cystine (CYSS) Ratio (AID 2283714)
# In short: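 Undifferentiated H9 hESCs exposed 72 h, media and compound replaced every 24 h; final 24-h conditioned media deproteinized and analysed by UPLC-HRMS against C13 spike-ins. Value is the internal-standard-normalized ORN/CYSS ratio versus 0.1% DMSO.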
# [14] = CEETOX_H295R_MTT_cell_viability: Viability Assessment in the CeeTox HT-H295R MTT Assay (AID 2283718; active = hit-call score of the fitted dose curve at least 0.9, where 1 is the maximum; inactive = score below 0.9;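 for AC50: curve fitted both ways so AC50 may mark viability loss or gain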)
# In short: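 Human H295R adrenal cells, prestimulated 48 h with 10 uM forskolin, were exposed 48 h to chemicals in 0.1% DMSO. Viability was measured in the same wells by MTT (0.5 mg/ml, 4 h, 37 C), absorbance 570/650 nm, as percent of controls.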
# [15] = Tanguay_ZF_120hpf_ActivityScore_legacy: (Legacy) Oregon State University Tanguay Lab 120 Hour Post-fertilization zebrafish Assay Score for Activity (AID 2283742)
# In short: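 Dechorionated Tropical 5D embryos, one per well from 6 hpf, statically exposed to 120 hpf at 28 °C in 0.64% DMSO. Mortality and malformations scored binary by brightfield microscopy; activity score combines 18 endpoints, fitted positively versus DMSO.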
# [16] = CCTE_Simmons_CellTiterGLO_HEK293T: Viability Assessment in CCTE's Assays for Thyroperoxidase (TPO) Inhibition, Simmons Lab (AID 2283665);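 for AC50: cells exposed to compound for 24 h before readout; actives reduce ATP signal below DMSO vehicle meaning cytotoxicity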
# In short: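 Cytotoxicity counter-screen: human HEK293T cells in low-serum (1% FBS) medium receive test chemical, 5 nM to 87.5 uM final, for 24 h; ATP is quantified by luciferase luminescence.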
# [17] = molecular target: Luciferin 4-monooxygenase (Photinus pyralis) (UniProt P08659); assay: CCTE_Simmons_QuantiLum_inhib_2: CCTE's Firefly Luciferase Inhibition Assay, Simmons Lab (AID 2283767)
# In short: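 Counter-screen for nonspecific enzyme inhibition: purified firefly luciferase incubated 30 min at 37C with chemicals up to 87.5 uM final, then luminescence measured after luciferin/dATP injection; activity fitted against DMSO baseline.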
# Luciferin 4-monooxygenase (Photinus pyralis), sequence (P08659 whole entry, looked up): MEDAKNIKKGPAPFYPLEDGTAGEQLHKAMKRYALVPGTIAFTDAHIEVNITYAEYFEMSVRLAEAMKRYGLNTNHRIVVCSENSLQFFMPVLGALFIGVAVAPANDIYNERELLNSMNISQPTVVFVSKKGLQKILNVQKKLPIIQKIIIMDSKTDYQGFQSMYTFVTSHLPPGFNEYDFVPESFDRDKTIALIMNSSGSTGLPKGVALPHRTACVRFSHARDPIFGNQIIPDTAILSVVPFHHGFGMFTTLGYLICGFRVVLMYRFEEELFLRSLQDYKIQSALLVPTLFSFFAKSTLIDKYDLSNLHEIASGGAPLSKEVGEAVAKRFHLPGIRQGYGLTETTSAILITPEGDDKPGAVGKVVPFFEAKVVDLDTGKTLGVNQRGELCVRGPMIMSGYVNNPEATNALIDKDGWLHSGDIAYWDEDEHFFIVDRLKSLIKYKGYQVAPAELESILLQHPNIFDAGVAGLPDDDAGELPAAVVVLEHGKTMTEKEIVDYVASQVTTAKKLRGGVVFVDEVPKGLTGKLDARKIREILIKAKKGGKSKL
smiles,measurement,setting,value
COC(=O)c1ccc(C(=O)OC)cc1,AC50,[1],28.9 µM (active)
same,AC50,[2],44.4 µM (active)
same,outcome,[3],inactive
same,outcome,[4],inactive
same,outcome,[5],inactive
same,outcome,[6],inactive
same,AC50,[7],12.3 µM (active)
same,outcome,[8],inactive
same,outcome,[9],inactive
same,AC50,[10],4.57 µM (active)
same,outcome,[11],inactive
same,outcome,[12],inactive
same,outcome,[13],inactive
same,outcome,[14],inactive
same,AC50,[15],77.4 µM (active)
CCCc1ccc(O)cc1,AC50,[16],87.9 µM (active)
same,outcome,[14],inactive
same,outcome,[17],inactive
COc1ccccc1O,outcome,[16],inactive
same,outcome,[17],inactive
CC(=O)OC/C=C(C)/C=C/C=C(C)/C=C/C1=C(C)CCCC1(C)C,outcome,[16],inactive
same,AC50,[13],78.1 µM (active)
same,AC50,[14],73.7 µM (active)
same,outcome,[17],inactive
O=C1OC2(c3ccc(O)cc3Oc3cc(O)ccc32)c2ccccc21,outcome,[16],inactive
same,outcome,[17],inactive
CCCCCCCCOC(=O)c1ccc(O)cc1,AC50,[16],24.4 µM (active)
same,outcome,[17],inactive
